Here are results for eight compounds from PubChem BioAssay (Tox21).

“And” between values parts separate entries of the source, which are not always exact repeats. Identical values can stand only once. Some structures have more than one record in an assay (separate samples or runs), and their calls can disagree. The source made the active and inactive calls. Unless noted, calls follow the shape of the dose curve; as a rule, active = well fitted curve in the direction sought with a large enough effect in the repeat runs; inconclusive = weak or mixed curves; inactive = no such curve, though single readings can be large; an effect the other way counts as inactive or inconclusive.

Experiment [1] can be described thus: qHTS assay to identify small molecule antagonists of the thyroid receptor (TR) signaling pathway (AID 743065). Also: series mostly up to about 70 µM; nearly all actives have a fitted effect of over 55% in size. An outline of the steps:
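GH3.TRE-Luc rat pituitary cells carrying two TR response elements driving luciferase were plated for 4 h, given compound plus 1 nM T3 (final), and incubated 23.5 h at 37 C. ONE-Glo luminescence measured reporter inhibition; CellTiter-Fluor fluorescence tracked cytotoxicity.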
For orientation: In qHTS, concentration-response curves come from the screen itself.

Experiment [2] relates to thyroid hormone receptor (rat, GH3 cells). The experiment can be described thus: qHTS assay to identify small molecule agonists of the thyroid receptor (TR) signaling pathway (AID 743066; calls by dose curve).
Experiment [3] addresses Estrogen receptor (Homo sapiens) (UniProt P03372). The experiment in a line: qHTS assay to identify small molecule antagonists of the estrogen receptor alpha (ER-alpha) signaling pathway (AID 743069; active = well fitted curve in the direction sought with a large enough effect in the signal ratio in the repeat runs, not every such curve was filed as active; inconclusive = weak or mixed curves, or effect the other way; inactive = no such curve, though single readings can be large or run the other way; the % refers to the signal ratio; also: potency is read from the fitted curve at half-maximal effect). The method in brief:
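Estradiol-stimulated ER-alpha-UAS-bla HEK293 cells, 18 hr compound exposure at 37C. LiveBLAzer B/G substrate, 2 hr RT, fluorescence read.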

Experiment [4] can be described thus: qHTS assay to identify small molecule antagonists of the estrogen receptor alpha (ER-alpha) signaling pathway - cell viability counter screen (AID 743074; calls by dose curve;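 also: HEK293 cells carrying ER-alpha-UAS-bla reporter stimulated with 17beta-estradiol; nearly all actives have a fitted effect of over 45% in size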).
In experiment [5] the target is Estrogen receptor (Homo sapiens) (UniProt P03372). The experiment can be described thus: qHTS assay to identify small molecule agonists of the estrogen receptor alpha (ER-alpha) signaling pathway (AID 743075; calls by dose curve;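 also: HEK293 GripTite cells with ER-alpha and UAS-driven beta-lactamase reporter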).
Chain of Estrogen receptor (Homo sapiens) (P03372 whole entry, looked up): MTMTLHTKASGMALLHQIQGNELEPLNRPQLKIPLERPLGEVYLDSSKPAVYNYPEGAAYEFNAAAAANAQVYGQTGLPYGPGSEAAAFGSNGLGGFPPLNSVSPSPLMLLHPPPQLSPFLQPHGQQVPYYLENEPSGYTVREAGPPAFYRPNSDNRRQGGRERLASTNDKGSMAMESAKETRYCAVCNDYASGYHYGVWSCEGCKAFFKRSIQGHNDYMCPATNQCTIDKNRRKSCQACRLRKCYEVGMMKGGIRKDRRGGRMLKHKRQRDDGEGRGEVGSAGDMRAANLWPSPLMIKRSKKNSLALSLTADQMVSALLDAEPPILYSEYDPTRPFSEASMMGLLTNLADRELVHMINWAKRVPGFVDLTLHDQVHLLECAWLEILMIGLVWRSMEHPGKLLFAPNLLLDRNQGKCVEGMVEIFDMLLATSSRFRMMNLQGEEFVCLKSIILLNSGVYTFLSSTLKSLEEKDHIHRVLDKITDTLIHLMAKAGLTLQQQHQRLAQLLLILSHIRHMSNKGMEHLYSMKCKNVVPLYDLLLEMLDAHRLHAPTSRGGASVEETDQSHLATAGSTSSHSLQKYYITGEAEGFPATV
The target is the same in experiment [6]. The experiment in a line: qHTS assay to identify small molecule agonists of the estrogen receptor alpha (ER-alpha) signaling pathway using the BG1 cell line (AID 743079). Also: nearly all actives have a fitted effect of over 20% in size. Also: potency is read from the fitted curve at half-maximal effect.
The nature of experiment [7]: qHTS assay to identify small molecule antagonists of the estrogen receptor alpha (ER-alpha) signaling pathway using the BG1 cell line (AID 743080; calls by dose curve;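 also: BG1 cells stimulated with 17beta-estradiol alongside compound; series mostly up to about 70 µM; nearly all actives have a fitted effect of over 25% in size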). The method in brief:
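After 5 days in phenol-red-free 10% charcoal-stripped FBS medium, BG1-Luc-4E2 cells were seeded, left 24 h at 37 C, co-treated with compounds and 17beta-estradiol for 21.5 h, then assayed for viability and luciferase.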

Experiment [8] is described as follows: qHTS assay to identify small molecule antagonists of the estrogen receptor alpha (ER-alpha) signaling pathway using the BG1 cell line - cell viability counter screen (AID 743081).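 Also: compound given together with 17beta-estradiol as the ER stimulus; series mostly up to about 70 µM; nearly all actives have a fitted effect of over 45% in size.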
The target in another experiment is Aromatase (Homo sapiens) (UniProt P11511). The experiment can be described thus: qHTS assay to identify aromatase inhibitors (AID 743083). Also: series mostly up to about 70 µM; nearly all actives have a fitted effect of over 55% in size.
Chain of Aromatase (Homo sapiens) (P11511 whole entry, looked up): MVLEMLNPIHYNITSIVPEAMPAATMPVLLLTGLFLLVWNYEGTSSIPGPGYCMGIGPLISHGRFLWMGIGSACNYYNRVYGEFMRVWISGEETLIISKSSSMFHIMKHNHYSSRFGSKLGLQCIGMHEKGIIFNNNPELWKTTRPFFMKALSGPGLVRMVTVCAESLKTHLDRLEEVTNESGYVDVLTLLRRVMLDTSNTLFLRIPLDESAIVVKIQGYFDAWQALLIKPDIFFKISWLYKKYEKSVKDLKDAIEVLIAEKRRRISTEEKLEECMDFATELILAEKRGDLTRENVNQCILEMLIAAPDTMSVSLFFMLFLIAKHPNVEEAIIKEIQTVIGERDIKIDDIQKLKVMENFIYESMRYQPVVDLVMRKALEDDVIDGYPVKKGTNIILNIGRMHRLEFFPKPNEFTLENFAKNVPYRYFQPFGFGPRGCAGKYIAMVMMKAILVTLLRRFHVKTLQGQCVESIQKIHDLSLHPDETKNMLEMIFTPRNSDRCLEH
A short description of experiment [9]: qHTS assay to identify aromatase inhibitors - cell viability counter screen (AID 743084).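 Also: cells stimulated with testosterone during compound exposure; nearly all actives have a fitted effect of over 55% in size.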
The nature of experiment [10]: qHTS assay to identify small molecule that activate the aryl hydrocarbon receptor (AhR) signaling pathway - cell viability counter screen (AID 743086).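 Also: HepG2 liver cells carrying the AhR DRE luciferase reporter; series mostly up to about 70 µM; nearly all actives have a fitted effect of over 45% in size.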 The method in brief: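 HepG2-AhR-luc (HG2L7.5c1) cells, 4000/well, were preincubated 5 h at 37C, exposed to compound in qHTS format for 24 hr at 37C, then given CellTiter-Fluor for 30 min; viability was read as fluorescence in the reporter wells.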

For experiment [11], the target named is Peroxisome proliferator-activated receptor gamma (Homo sapiens) (UniProt P37231). The experiment in a line: qHTS assay to identify small molecule agonists of the peroxisome proliferator-activated receptor gamma (PPARg) signaling pathway (AID 743094; active = well fitted activation curve with a large enough effect in the signal ratio in the repeat runs, not every such curve was filed as active; inconclusive = weak or mixed curves, or effect the other way; inactive = no such curve, though single readings can be large or run the other way; the % refers to the signal ratio). The method in brief:
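Quantitative HTS agonist mode: stable HEK293H line with UAS-beta-lactamase reporter under PPARg control, 17 h compound exposure at 37C, fluorescence after 1 h FRET substrate loading at room temperature.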

Experiment [12] in a line: qHTS assay to identify small molecule antagonists of the peroxisome proliferator-activated receptor gamma (PPARg) signaling pathway - cell viability counter screen (AID 743194). Also: nearly all actives have a fitted effect of over 55% in size. The method in brief:
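PPARg-UAS-bla HEK293H cells were plated, rested 5 h at 37 C, then treated with compounds plus rosiglitazone (50 nM final) for 17 h at 37 C; viability was then read by CellTiter-Glo luminescence after 30 min at room temperature.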

Experiment [13] is described as follows: qHTS assay for small molecule agonists of the antioxidant response element (ARE) signaling pathway (AID 743202; active = well fitted activation curve with a large enough effect in the signal ratio in the repeat runs, not every such curve was filed as active; inconclusive = weak or mixed curves, or effect the other way; inactive = no such curve, though single readings can be large or run the other way; the % refers to the signal ratio). An outline of the steps: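 Compounds delivered in DMSO to ARE-bla HepG2 cells (2,000 cells/well, pre-incubated 5 h) and left 16 h at 37 C. LiveBLAzer B/G FRET substrate then added for 2 h at RT before fluorescence reading.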
Experiment [14] can be described thus: qHTS assay for small molecule agonists of the antioxidant response element (ARE) signaling pathway - cell viability counter screen (AID 743203; calls by dose curve; also: nearly all actives have a fitted effect of over 55% in size). The method in brief: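 Seeded at 2,000 cells/well, ARE-bla HepG2 cells were incubated 5 hrs before compound addition. After 16 hrs of treatment at 37C with 5% CO2, CellTiter-Glo reagent was added and luminescence read 30 min later.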

The nature of experiment [15]: qHTS assay for small molecule activators of the heat shock response signaling pathway - cell viability counter screen (AID 743209). Also: nearly all actives have a fitted effect of over 50% in size. An outline of the steps:
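First, HSE-bla HeLa cells were seeded at 1500 cells/well and kept overnight at 37 C. Next, compounds were pinned in and incubated 5 h. After the FRET substrate step, CellTiter-Glo was added and luminescence read 30 min later.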

Experiment [16] can be described thus: qHTS assay for small molecule activators of the heat shock response signaling pathway (AID 743210; active = well fitted activation curve with a large enough effect in the signal ratio in the repeat runs, with a control signal flat, not every such curve was filed as active; inconclusive = weak or mixed curves; the % refers to the signal ratio;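 also: HeLa cells with beta-lactamase reporter driven by heat shock elements; series mostly up to about 63 µM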). An outline of the steps:
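Reporter gene assay: HeLa cells stably bearing an HSE-bla construct, compound treatment 5 h at 37 C, LiveBLAzer substrate 2.5 h at RT, fluorescence intensity.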

Experiment [17] in a line: qHTS assay to identify small molecule agonists of the peroxisome proliferator-activated receptor delta (PPARd) signaling pathway - cell viability counter screen (AID 743211). Also: nearly all actives have a fitted effect of over 55% in size. The method in brief: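 Luminescent ATP viability assay (CellTiter-Glo, 30 min RT) in UAS-bla HEK293H cells carrying the PPAR delta reporter construct, 3000 cells/well, after a 17 h compound treatment at 37 C.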

The target in experiment [18] is Aryl hydrocarbon receptor (Homo sapiens) (UniProt P35869). The experiment can be described thus: qHTS assay to identify small molecule that activate the aryl hydrocarbon receptor (AhR) signaling pathway (AID 743085).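 Also: HG2L7.5c1 human HepG2 liver cells with stably integrated DRE-driven firefly reporter; series mostly up to about 70 µM; nearly all actives have a fitted effect of over 15% in size.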 The method in brief:
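24 h compound exposure, 37C, HepG2-derived HG2L7.5c1 cells with DRE-responsive luciferase. Readouts: fluorescence viability, then luminescence at room temperature after 30 min.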

Experiment [19] deals with Peroxisome proliferator-activated receptor gamma (Homo sapiens) (UniProt P37231). The experiment in a line: qHTS assay to identify small molecule antagonists of the peroxisome proliferator-activated receptor gamma (PPARg) signaling pathway (AID 743191; calls by dose curve; also: series mostly up to about 63 µM; nearly all actives have a fitted effect of over 30% in size). The method in brief:
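GeneBLAzer PPARg UAS-bla HEK293H cells carrying a UAS-driven beta-lactamase reporter were plated at 3000 cells/well, preincubated 5 h at 37C, then given compound for 17 h at 37C; LiveBLAzer B/G FRET substrate was read after 1 h at room temperature.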

Chain of Peroxisome proliferator-activated receptor gamma (Homo sapiens) (P37231 whole entry, looked up): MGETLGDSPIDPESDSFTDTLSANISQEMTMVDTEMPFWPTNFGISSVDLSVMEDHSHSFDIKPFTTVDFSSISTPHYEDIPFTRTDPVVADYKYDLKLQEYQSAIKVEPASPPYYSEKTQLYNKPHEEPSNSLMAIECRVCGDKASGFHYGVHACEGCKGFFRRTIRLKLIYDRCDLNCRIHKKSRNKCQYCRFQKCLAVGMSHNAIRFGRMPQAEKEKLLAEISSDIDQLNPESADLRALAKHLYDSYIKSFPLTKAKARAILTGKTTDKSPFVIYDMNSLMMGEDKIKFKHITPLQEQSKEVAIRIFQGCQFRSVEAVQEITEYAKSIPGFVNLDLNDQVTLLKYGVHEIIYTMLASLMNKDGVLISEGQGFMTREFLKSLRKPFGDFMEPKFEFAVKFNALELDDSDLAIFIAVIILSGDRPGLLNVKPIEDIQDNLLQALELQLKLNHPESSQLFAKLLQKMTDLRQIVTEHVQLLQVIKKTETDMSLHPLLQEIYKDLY
Chain of Aryl hydrocarbon receptor (Homo sapiens) (P35869 whole entry, looked up): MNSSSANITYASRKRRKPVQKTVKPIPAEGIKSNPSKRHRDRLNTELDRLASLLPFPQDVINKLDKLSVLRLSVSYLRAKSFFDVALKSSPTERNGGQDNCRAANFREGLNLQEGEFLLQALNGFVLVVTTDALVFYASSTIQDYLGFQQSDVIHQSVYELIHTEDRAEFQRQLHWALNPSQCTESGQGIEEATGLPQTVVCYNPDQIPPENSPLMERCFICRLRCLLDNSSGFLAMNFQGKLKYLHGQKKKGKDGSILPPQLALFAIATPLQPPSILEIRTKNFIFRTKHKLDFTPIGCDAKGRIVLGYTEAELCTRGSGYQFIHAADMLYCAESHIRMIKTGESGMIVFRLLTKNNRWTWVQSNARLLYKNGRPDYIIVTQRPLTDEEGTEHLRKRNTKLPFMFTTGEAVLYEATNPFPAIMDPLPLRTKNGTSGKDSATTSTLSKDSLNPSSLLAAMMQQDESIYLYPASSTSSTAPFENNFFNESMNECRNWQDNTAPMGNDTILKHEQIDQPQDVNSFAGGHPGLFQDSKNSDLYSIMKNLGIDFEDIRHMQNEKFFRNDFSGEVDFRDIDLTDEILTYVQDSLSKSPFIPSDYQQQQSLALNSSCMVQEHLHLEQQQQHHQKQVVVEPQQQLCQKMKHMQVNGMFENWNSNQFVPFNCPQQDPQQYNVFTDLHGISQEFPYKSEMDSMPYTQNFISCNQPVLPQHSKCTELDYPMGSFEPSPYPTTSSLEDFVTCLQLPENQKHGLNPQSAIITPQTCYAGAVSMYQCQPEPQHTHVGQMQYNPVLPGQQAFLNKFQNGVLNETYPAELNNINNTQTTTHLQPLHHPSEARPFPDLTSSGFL

With `CC(CNC1CCCCC1)OC(=O)c1ccccc1` (stereo unspecified), the Potency entry (in [1]; in experiment [3]; in [4]; in experiment [6]; in experiment [8]; in the experiment with Aromatase (Homo sapiens)) was “inactive” each time. The Potency result in experiment [9], in experiment [11], in experiment [12], in experiment [13], in experiment [14] and in experiment [16] was “inactive” throughout. In addition, the Potency result in experiment [17] was “inactive”. For the same compound, the call in experiment [2], in [5], in experiment [7], in [10] and in experiment [15] was inactive.

In the case of `CCCCN1C[C@H](O)[C@@H](O)[C@H](O)[C@H]1CO`, the Potency result (in experiment [1]; in experiment [3]; in [4]; in experiment [6]; with Aromatase (Homo sapiens); in experiment [9]) was “inactive” in each case. Besides, the Potency entry in experiment [18], in experiment [11], in experiment [12], in [13], in experiment [14] and in [16] was “inactive” each time. Further, the Potency entry in [17] was “inactive”. For the same compound, the outcome in experiment [2], in [5], in [7], in [10] and in [15] was inactive.

Turning to `C=CCCCCCCCCO`, the Potency entry (in experiment [1]; in [3]; in experiment [4]; in [6]; in experiment [8]; with Aromatase (Homo sapiens)) was “inactive” in each case. In addition, the Potency entry in experiment [9], in [11], in [12], in [13], in experiment [14] and in experiment [16] was “inactive” each time. In addition, in experiment [17], the Potency result is “inactive”. The compound was classed as inactive in experiment [2], in experiment [5], in experiment [7], in [10] and in experiment [15].

Regarding `CC(C)C1=CC2=CC[C@@H]3[C@](C)(CCC[C@@]3(C)C(=O)O)[C@H]2CC1`, the Potency entry (in [1]; in experiment [4]; in experiment [6]; in experiment [8]; in the experiment with Aromatase (Homo sapiens); in experiment [9]) was “inactive” throughout. Moreover, the Potency result in experiment [11], in experiment [12], in experiment [14] and in experiment [17] was “inactive” in each case. Besides, the compound was classed as inactive in experiment [2], in [5], in [7], in [10] and in [15]. The Potency result in experiment [3] was “inactive and 54.9 µM [inconclusive] (active)”.

As for `O=C1CCCc2ccccc21`, the Potency entry (in [1]; in [3]; in experiment [4]; in experiment [6]; in experiment [8]; in the experiment with Aromatase (Homo sapiens)) was “inactive” each time. Besides, the Potency result in experiment [9], in [11], in experiment [12], in [13], in [14] and in experiment [16] was “inactive” in each case. In addition, the Potency result in experiment [17] was “inactive”. Besides, the result in experiment [2], in experiment [5], in experiment [7], in experiment [10] and in experiment [15] was inactive.

Consider `Cc1ccc(C)c(N)c1`, for which the Potency result (in experiment [1]; in [3]; in experiment [4]; in experiment [8]; with Aromatase (Homo sapiens); in experiment [9]) was “inactive” throughout. Further, the Potency entry in [11], in experiment [12], in experiment [14] and in experiment [17] was “inactive” throughout. Besides, the compound was called inactive in experiment [2], in experiment [5], in experiment [7], in [10] and in experiment [15]. The Potency in experiment [6] was 77 µM (active).

For `CCOc1ccccc1N`, the Potency result (in experiment [1]; in [3]; in [4]; in experiment [6]; in [8]; with Aromatase (Homo sapiens)) was “inactive” each time. Moreover, the Potency result in experiment [9], in [11], in experiment [19], in [12], in experiment [13] and in experiment [14] was “inactive” throughout. In addition, the Potency result in [16] and in [17] was “inactive” throughout. Moreover, the call in experiment [2], in [5], in [7], in experiment [10] and in experiment [15] was inactive.

With `CC(C)CC(=O)OCc1ccccc1`, the Potency entry (in [1]; in experiment [3]; in experiment [4]; in experiment [6]; in [8]; with Aromatase (Homo sapiens)) was “inactive” throughout. The Potency result in experiment [9], in experiment [11], in experiment [12], in [13], in experiment [14] and in experiment [16] was “inactive” each time. In experiment [17], the Potency result was “inactive”. The result in [2], in experiment [5], in [7], in [10] and in [15] was inactive.
